From PubChem BioAssay
CHO-K1 Ca ag – counter-screen for M1 agonists: effect in parental CHO-K1 cells | Fluo-8 calcium fluorescence; scaled to maximal ATP response, vehicle zero | activation, % at 3 µM | 0.48% of 360,000 active | AID 602248; in the data active means activation above about 15%;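 further: untransfected CHO-K1 host cells lacking M1 receptor as counterscreen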
CHO-K1 Ca PAM – counter-screen for M1 PAMs: effect in parental CHO-K1 cells. 0.02% of 360,000 active. ATP EC20, Fluo-8 calcium fluorescence; 0% at ATP EC20, 100% at ATP max. activation, % at 3 µM;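 active means activation above the run cutoff, the mean activation of all test compounds plus 3 SD, cut at about 40% in these data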;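 further: peak over basal fluorescence ratio in a 140 s read after ATP addition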
CHRM1 agonist – human M1 muscarinic receptor agonism; CHO-K1 hM1, Fluo-8 calcium fluorescence, agonist mode; 0% DMSO, 100% acetylcholine EC100; 0.33% of 360,000 active; activation, % at 3 µM; P11229;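 active means activation above the run's mean compound activation plus 3 SD, cut at about 16% in these data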;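 further: peak over basal fluorescence ratio within a 140 s kinetic read after compound addition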
Target sequence (P11229 whole entry, looked up): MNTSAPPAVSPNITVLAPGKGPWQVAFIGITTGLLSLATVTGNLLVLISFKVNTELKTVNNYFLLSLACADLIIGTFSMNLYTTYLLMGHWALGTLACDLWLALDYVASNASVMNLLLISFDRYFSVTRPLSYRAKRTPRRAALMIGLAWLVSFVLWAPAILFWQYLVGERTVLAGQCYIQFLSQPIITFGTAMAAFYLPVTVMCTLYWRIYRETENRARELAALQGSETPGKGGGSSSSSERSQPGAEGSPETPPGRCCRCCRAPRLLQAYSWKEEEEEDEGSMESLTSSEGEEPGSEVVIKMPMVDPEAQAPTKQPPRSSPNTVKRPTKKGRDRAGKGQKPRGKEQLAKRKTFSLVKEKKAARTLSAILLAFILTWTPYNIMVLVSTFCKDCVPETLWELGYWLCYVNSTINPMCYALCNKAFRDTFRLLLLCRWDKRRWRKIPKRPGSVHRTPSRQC
CHO-K1 Ca antag – counter-screen for M1 antagonists: effect in parental CHO-K1 cells; ATP-induced calcium, Fluo-8 fluorescence; inhibition, % at 3 µM; 0.6% of 360,000 active;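 active means inhibition above a per-plate cutoff, the plate's mean sample inhibition plus 3 SD, cut at about 24% in these data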;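 further: 0% = DMSO plus EC80 ATP and 100% = DMSO alone without ATP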
CHRM1 PAM – human CHRM1 positive allosteric modulation | P11229 | CHO-K1 hM1, Fluo-8 calcium fluorescence, ACh EC20; 0% = ACh EC20, 100% = maximal ACh | activation, % at 3 µM | 0.088% of 360,000 active | AID 588819; in the data active means activation above about 19%, passing the limit was not always enough
M1 antag – blocks human M1 muscarinic receptor. P11229. 1.3% of 360,000 active. CHO-K1 hM1, Fluo-8 calcium fluorescence, ACh EC80 antagonist. inhibition, % at 3 µM;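 active means percent inhibition above its own plate's cutoff, namely the mean of that plate's compound wells plus 3 SD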;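 further: peak over basal fluorescence ratio during 140 s after agonist addition; 0% = ACh EC80 plus DMSO and 100% = DMSO alone without agonist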
Active calls of the source: *. This is a sample that favours compounds with a hit; in the whole collection about 2.3% have one here.

SMILES | CHO-K1 Ca ag | CHO-K1 Ca PAM | CHRM1 agonist | CHO-K1 Ca antag | CHRM1 PAM | M1 antag
COc1cc(CN2C(=O)C(C)ON=C2c2cccs2)cc(OC)c1 (centres undefined) | 0 | 9 | -5 | -3 | 8 | -14
CCOC(=O)CSc1ncnc2c1sc1nc(N3CCOCC3)c3c(c12)CCCC3 | -1 | -6 | -3 | 34* | -4 | 6
CCOc1cccc(-c2c(C(=O)N/N=C/c3sccc3C)nnn2-c2nonc2N)c1 | 3 | 5 | 1 | -6 | 6 | -1
Cc1ccc(-n2c(C)nc3c(cnn3-c3ccc(F)cc3)c2=O)cc1C | 4 | 12 | 1 | -3 | -12 | 29*
COc1ccc(NS(=O)(=O)c2ccc3c(c2)OCCO3)cc1OC | 14 | -2 | 2 | 36* | -13 | 26*
CC(=O)Nc1ccc(NC(=O)Cn2c(=O)n(-c3ccccc3)c(=O)c3oc4ccccc4c32)cc1 | 15* | 17 | 1 | 1 | 8 | -5
COc1cc(C(=O)NCC(c2ccco2)N2CCCC2)ccc1OCc1ccc(Cl)cc1Cl (centres undefined) | 4 | 8 | -6 | -16 | -24 | 49*
COc1ccc(C(=O)C(CN2CCCC2)c2ccccc2)cc1 (centres undefined) | 1 | 22 | -5 | -6 | -17 | 11
CCNCCOC(c1ccccc1)c1ccccc1 | 1 | 15 | -6 | -8 | -25 | 26*
Oc1ccc(CCNc2ncnc3ccc(Cl)cc23)cc1 | 16* | 0 | 7 | 8 | -22 | 35
CN(CC(=O)Nc1ccc(F)cc1)C(=O)c1ccc(-c2ccc(F)cc2)o1 | 0 | -14 | 0 | 1 | 0 | -4
CC(C)(C)C(=O)OC/C(N)=N/OC(=O)c1ccc(Cl)cc1 | 16* | 23 | -2 | -9 | 7 | -14
COc1ccc(-c2csc(NC(=O)C3CCN(c4ncnc5sc(C)c(C)c45)CC3)n2)cc1OC | 2 | -18 | -3 | 21 | -12 | 46*
Cc1ccccc1NC1=NCC(c2ccc([N+](=O)[O-])cc2)S1 (centres undefined) | 19* | 25 | -1 | -16 | 0 | 1
CN1CCN(C2Cc3ccc(F)cc3Sc3cc(F)c(Cl)cc32)CC1 (centres undefined) | 1 | -4 | -6 | 6 | -14 | 29
CC1(c2ccc(OC(F)F)cc2)NC(=O)N(CC(=O)Nc2ccc(OC(F)F)cc2)C1=O (centres undefined) | 33* | 8 | 36* | 28* | -3 | 29*
C=CCc1cc(Cl)ccc1OCCCNC(C)CC (centres undefined) | 2 | 1 | -7 | -2 | -22 | 24*
CSc1ccccc1CNc1nc(NCC2CC2)nc2ccsc12 | 9 | -10 | 2 | 17 | -21 | 39*
CCCCNC(=S)N/N=C1\C(=O)c2cccc3cccc1c23 | 0 | -9 | -5 | 25* | -7 | 3
Cc1ccc(NS(=O)(=O)c2ccc3c(c2)n(C)c(=O)n3C)c(C)c1 | 18* | 25 | 0 | 0 | 7 | -10
CCOC(=O)N1CCC(NCCNC(=O)c2cccc(F)c2)CC1 | 0 | 6 | 66* | -21 | -33 | 64*
COc1cccc(-c2ccc(NC(=O)C3CCCN(Cc4ccco4)C3)cc2)c1 (centres undefined) | 2 | 9 | -3 | -7 | 3 | -2
Cc1ccccc1-n1c(C)n[nH]c1=S | 0 | 7 | -7 | 9 | 2 | -12
O=C(c1ccc(CSc2nc3ccncc3[nH]2)cc1)N1CCN(c2cccc(Cl)c2)CC1 | 10 | 1 | -5 | 9 | -20 | 36*
Cc1nc2c(c(=O)c3ccccc3n2C)c(=O)n1C1CCCCCC1 | 0 | -15 | -5 | 10 | 2 | -3
SMILES | CHO-K1 Ca ag | CHO-K1 Ca PAM | CHRM1 agonist | CHO-K1 Ca antag | CHRM1 PAM | M1 antag
Cc1ccc(-c2csc(N3CCC(C(N)=O)CC3)n2)cc1 | 1 | 10 | 0 | 3 | 11 | -6
CN(C)CCOc1cc(Cl)cc(Cl)c1 | 0 | 10 | -10 | 1 | -9 | -5
CC(C)(C)NC(=O)NC(=O)CSc1nnc(-c2ccccc2F)n1N | 0 | -8 | 0 | 33* | -6 | 14
Cc1cc(NC(=O)CS(=O)(=O)c2cn(Cc3ccccc3Cl)c3ccccc23)no1 | 4 | -2 | 11 | -13 | -1 | 7
COc1ccccc1CN1CCN(Cc2nc(Cc3ccccc3)no2)CC1 | 0 | 3 | -14 | 1 | -7 | -3
N#C/C(=C\c1ccc(N2CCCCC2)o1)C(=O)Nc1cccc(Br)c1 | 54* | -14 | 68* | 58* | -23 | 66*
CC1=C(C(=O)N(C)C)CC(CC(=O)NCC2CCCCC2)C(=O)N1Cc1ccc(F)cc1 (centres undefined) | 0 | 11 | -8 | 7 | 6 | 3
Cc1cc(C(=O)COc2cccnc2[N+](=O)[O-])c(C)n1Cc1cccs1 | 12 | 3 | -3 | 3 | -7 | 15
CCCCn1c(N)c(N(CCOC)C(=O)c2ccc(C)c(S(=O)(=O)N3CCCCC3)c2)c(=O)[nH]c1=O | 1 | 3 | -2 | 3 | 9 | -12
CCOC(=O)C1CCCN(CCC(=O)Nc2cc(OC)ccc2OC)C1 (centres undefined) | 0 | -2 | 16* | -3 | 1 | -5
CC(=O)N1CCN(Cc2nc(C(c3ccccc3)c3ccccc3)no2)CC1 | 2 | 23 | -13 | -2 | -14 | 2
CC(C)CC1NC(=O)N(CC(=O)Nc2cc(S(=O)(=O)N3CCOCC3)ccc2Cl)C1=O (centres undefined) | 0 | -20 | -1 | 4 | 4 | -8
C/C(=N/NC(=O)CNC(=O)c1ccccc1F)c1ccc2c(c1)CCCC2 | 0 | -4 | -10 | 0 | 7 | 2
O=C(Cc1ccc(Cl)cc1Cl)NCc1cccnc1 | 1 | 6 | -7 | -12 | 6 | -6
O=C(NCc1cccc(C(F)(F)F)c1)c1ccc2sc(C3=C[C@@H](O)[C@@H](O)[C@@H](CO)O3)nc2c1 | 0 | 9 | -3 | -1 | 8 | -14
COc1ccc(/C=N/NC(=O)c2nc(-c3ccccc3)n(-c3ccccc3)n2)cc1OC | 1 | -9 | -5 | 25* | -7 | 8
COc1ccccc1-c1noc2ncnc(Nc3ccc4c(c3)OCO4)c12 | 0 | 11 | 3 | -7 | 11 | -8
COc1cccc(N2CCN(c3ccc([N+](=O)[O-])cn3)CC2)c1 | 2 | 13 | -4 | -12 | 8 | -16
Cc1c(Cl)cccc1NC(=O)Cn1c(CCC(=O)O)ccc1-c1ccccc1 | 1 | -15 | -4 | 14 | -3 | 28
O=C(c1ccc(NC2=NC3CS(=O)(=O)CC3S2)cc1)N(CCO)Cc1ccccc1 (centres undefined) | 0 | -2 | 0 | 36* | 3 | -10
